According to the supplement of paper PMC11732987, “Enantioselective OTUD7B fragment discovery through chemoproteomics screening and high-throughput optimisation” (Communications Chemistry, 2025):
Values without a mark were called inactive.

Legend:
Test in all cases: log2 ratio of Biotin-Ahx-Ub-VS probe labelling (fragment/DMSO); higher = less target engagement (more negative = stronger competition), active = hit call of the paper (q ≤ 0.05, log2 ratio ≤ -1)
Conditions in all cases: compound concentration: 200 uM; treatment time: 3 h
OTUD6B = molecular target: T1, OTUD6B (UniProt Q8N6M0)
T1 sequence (whole entry): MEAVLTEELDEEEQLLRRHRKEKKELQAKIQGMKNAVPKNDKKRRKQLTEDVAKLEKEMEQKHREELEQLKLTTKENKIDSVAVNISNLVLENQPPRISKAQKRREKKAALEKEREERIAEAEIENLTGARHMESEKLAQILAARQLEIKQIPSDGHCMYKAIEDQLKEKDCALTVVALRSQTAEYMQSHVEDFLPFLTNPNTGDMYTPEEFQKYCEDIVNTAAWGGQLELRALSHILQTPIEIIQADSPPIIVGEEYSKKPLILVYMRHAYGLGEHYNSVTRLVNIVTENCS
Outline: (§1)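 Using Biotin-Ahx-Ub-VS at 0.5 µM final for 1 h, DUBs were labelled in HEK293T lysate (495 µg per sample) that had first been treated in triplicate with fragment at 200 µM or vehicle for 3 h. NeutrAvidin enrichment, LysC and trypsin digestion and diaPASEF LC-MS/MS followed. Spectronaut label-free quantities were global-median-normalised. Values are average log2 fragment/vehicle ratios by unpaired t-test, using proteins with ≥2 unique peptides.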

OTUD7B = molecular target: T2, OTUD7B (UniProt Q6GQQ9)
T2 sequence (whole entry): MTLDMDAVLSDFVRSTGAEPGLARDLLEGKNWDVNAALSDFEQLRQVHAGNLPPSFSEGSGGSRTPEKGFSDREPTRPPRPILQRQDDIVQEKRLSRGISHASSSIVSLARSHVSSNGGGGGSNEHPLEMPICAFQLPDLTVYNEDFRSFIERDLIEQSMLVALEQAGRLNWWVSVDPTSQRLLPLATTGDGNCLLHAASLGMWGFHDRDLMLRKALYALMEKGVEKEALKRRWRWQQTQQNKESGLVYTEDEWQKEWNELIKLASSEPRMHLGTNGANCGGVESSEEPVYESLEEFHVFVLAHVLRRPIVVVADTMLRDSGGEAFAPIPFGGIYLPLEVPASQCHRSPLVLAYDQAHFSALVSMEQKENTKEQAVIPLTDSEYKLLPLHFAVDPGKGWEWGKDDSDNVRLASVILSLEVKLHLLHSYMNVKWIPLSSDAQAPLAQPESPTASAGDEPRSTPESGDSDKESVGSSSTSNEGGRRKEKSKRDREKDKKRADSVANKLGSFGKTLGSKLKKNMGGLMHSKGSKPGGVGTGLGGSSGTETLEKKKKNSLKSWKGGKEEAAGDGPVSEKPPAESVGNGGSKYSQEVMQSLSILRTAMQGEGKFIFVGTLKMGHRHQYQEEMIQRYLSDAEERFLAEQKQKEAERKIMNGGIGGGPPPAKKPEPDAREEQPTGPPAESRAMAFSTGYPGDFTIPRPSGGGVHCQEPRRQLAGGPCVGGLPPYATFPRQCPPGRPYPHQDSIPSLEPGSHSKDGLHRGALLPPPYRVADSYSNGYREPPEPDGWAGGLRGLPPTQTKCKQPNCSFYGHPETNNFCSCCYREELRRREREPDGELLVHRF
Outline: as §1

PRPF8 = PRPF8 (UniProt Q6P2Q9)
Outline: as §1

PSMD7 = molecular target: T3, PSMD7 (UniProt P51665)
T3 sequence (whole entry): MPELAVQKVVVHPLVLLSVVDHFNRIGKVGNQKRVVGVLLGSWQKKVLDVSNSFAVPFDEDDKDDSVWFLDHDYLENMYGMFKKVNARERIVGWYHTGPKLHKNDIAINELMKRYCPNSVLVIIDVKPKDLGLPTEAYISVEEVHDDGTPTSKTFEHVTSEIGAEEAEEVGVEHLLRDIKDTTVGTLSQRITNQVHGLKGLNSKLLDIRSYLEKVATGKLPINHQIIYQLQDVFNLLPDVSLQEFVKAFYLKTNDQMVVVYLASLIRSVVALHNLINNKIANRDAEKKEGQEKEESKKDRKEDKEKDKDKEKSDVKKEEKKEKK
Outline: as §1

UCHL1 = UCHL1 (UniProt P09936)
Sequence of UCHL1 (P09936 whole entry, looked up): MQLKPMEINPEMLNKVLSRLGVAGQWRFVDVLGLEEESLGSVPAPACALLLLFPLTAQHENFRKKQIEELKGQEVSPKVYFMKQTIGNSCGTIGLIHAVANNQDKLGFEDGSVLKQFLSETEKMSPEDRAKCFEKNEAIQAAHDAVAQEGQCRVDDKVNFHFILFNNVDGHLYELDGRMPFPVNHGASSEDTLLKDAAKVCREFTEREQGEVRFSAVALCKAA
Outline: as §1

UCHL3 = molecular target: T4, UCHL3 (UniProt P15374)
T4 sequence (whole entry): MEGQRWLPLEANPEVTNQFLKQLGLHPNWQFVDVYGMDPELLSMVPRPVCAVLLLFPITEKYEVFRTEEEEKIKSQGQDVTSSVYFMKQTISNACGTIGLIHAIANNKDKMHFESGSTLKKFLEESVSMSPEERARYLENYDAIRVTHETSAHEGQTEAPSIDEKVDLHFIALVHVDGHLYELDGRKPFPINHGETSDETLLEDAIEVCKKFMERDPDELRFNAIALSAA
Outline: as §1

UCHL5 = molecular target: T5, UCHL5 (UniProt Q9Y5K5)
T5 sequence (whole entry): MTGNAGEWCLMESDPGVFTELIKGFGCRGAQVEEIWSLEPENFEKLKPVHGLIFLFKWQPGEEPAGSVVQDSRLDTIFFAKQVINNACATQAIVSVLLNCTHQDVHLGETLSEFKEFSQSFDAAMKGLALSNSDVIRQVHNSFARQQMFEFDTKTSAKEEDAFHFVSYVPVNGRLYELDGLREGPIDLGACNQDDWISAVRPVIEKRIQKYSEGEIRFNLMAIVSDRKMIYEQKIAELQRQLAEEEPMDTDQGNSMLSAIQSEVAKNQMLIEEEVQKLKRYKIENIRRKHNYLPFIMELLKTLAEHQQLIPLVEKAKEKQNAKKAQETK
Outline: as §1

USP10 = USP10 (UniProt Q14694)
Sequence of USP10 (Q14694 whole entry): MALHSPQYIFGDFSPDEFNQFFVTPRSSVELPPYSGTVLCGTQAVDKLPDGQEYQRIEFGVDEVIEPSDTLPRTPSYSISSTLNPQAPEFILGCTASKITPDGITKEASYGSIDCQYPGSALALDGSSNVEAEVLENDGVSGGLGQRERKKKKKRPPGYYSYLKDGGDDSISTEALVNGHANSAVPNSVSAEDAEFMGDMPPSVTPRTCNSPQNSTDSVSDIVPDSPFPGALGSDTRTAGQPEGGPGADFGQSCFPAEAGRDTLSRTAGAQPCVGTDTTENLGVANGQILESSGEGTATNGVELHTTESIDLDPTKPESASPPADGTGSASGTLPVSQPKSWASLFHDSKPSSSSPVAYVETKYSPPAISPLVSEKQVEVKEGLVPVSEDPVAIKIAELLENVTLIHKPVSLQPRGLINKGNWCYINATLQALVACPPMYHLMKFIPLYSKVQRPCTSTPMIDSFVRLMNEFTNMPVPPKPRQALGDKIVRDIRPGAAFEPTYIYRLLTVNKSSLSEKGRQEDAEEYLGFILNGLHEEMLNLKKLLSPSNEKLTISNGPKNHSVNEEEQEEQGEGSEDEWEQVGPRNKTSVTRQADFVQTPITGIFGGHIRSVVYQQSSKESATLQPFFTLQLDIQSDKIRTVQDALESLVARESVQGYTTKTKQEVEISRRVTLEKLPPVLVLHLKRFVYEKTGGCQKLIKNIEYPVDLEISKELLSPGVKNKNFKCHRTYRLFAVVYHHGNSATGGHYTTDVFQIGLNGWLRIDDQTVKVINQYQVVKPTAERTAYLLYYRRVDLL
Outline: as §1

USP15 = molecular target: T6, USP15 (UniProt Q9Y4E8)
T6 sequence (whole entry): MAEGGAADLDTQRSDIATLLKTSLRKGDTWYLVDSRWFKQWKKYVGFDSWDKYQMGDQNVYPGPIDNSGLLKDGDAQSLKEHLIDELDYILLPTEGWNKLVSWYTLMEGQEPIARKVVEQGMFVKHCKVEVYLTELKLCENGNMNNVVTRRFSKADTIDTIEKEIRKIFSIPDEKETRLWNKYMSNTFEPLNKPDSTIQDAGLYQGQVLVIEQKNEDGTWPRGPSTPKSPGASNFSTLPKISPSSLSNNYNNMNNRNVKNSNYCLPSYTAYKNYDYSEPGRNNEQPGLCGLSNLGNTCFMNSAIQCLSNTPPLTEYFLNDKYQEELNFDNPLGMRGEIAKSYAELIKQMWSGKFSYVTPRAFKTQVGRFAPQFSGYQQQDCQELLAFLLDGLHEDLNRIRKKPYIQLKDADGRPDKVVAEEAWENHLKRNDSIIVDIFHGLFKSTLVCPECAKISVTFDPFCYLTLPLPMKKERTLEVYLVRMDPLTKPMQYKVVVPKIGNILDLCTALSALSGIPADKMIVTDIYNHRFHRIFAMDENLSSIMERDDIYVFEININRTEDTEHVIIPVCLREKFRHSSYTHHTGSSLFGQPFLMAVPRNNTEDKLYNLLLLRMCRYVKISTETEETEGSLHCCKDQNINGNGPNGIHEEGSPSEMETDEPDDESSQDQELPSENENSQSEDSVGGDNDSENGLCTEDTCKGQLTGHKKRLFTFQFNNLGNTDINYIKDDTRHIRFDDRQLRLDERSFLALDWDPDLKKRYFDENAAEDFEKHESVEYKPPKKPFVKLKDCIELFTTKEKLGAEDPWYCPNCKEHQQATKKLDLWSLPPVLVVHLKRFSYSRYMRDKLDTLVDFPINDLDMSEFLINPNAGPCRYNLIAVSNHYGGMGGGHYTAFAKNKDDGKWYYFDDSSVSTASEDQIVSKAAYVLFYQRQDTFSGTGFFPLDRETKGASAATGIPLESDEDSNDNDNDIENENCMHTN
Outline: as §1

USP16 = USP16 (UniProt Q9Y5T5)
Sequence of USP16 (Q9Y5T5 whole entry, looked up): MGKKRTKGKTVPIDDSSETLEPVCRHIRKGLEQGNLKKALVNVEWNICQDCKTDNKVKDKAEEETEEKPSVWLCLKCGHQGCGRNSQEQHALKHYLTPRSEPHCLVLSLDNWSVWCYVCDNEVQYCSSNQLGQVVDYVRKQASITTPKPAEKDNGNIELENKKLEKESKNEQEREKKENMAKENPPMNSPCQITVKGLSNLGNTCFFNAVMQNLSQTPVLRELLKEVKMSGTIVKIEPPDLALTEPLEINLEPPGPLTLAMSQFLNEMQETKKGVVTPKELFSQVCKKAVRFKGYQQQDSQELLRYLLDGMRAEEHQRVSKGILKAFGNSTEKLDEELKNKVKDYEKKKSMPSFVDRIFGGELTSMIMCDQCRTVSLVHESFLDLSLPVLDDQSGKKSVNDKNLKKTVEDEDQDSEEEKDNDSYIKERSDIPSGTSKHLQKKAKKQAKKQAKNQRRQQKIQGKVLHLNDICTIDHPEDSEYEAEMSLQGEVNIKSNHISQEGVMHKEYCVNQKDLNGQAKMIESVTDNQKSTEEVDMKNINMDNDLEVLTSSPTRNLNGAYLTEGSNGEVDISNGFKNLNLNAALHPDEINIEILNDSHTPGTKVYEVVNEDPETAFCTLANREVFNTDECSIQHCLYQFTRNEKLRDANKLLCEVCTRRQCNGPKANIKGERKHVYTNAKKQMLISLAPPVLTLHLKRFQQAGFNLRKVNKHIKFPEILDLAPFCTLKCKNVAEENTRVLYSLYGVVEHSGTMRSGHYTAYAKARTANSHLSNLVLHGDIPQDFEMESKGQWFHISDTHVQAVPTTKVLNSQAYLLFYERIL
Outline: as §1

**Q.** For `Cc1ccc(C)c(Oc2ccc(CNC(=O)CCl)cn2)c1.Cl`, which “log2 ratio of Biotin-Ahx-Ub-VS probe labelling” value (shortened to “log2 ratio”) (OTUD6B) is on record?
**A.** -0.139

**Q.** What about the “log2 ratio” value (OTUD7B) of the same compound?
**A.** -1.04 (active)

**Q.** What about the “log2 ratio” value (PRPF8) of the same compound?
**A.** -0.126

**Q.** What about the “log2 ratio” value (PSMD7) of the same compound?
**A.** -0.306

**Q.** And the “log2 ratio” value (UCHL1)?
**A.** -1.3 (active)

**Q.** What about the “log2 ratio” value (UCHL3) of the same compound?
**A.** -1.04 (active)

**Q.** And the “log2 ratio” value (UCHL5)?
**A.** -0.435

**Q.** What about the “log2 ratio” value (USP10) of the same compound?
**A.** -0.166

**Q.** And the “log2 ratio” value (USP15)?
**A.** -0.359

**Q.** And the “log2 ratio” value (USP16)?
**A.** -0.0509
